The record followed here is ChEMBL document CHEMBL3988442, “University of Dundee, Small-Polar-MMV Screening Library” (2021).

The first assay has as its system Trypanosoma cruzi. Put plainly: Trypanosoma cruzi phosphomannomutase and mannose-1-phosphate guanylyltransferase assay. The assay is classed as functional. On the set-up: scale not given: direction of the effect not stated beside the values. Conditions: 10 µM.
As to `CCn1nc(C)c(CNC(=O)c2cn(CC3CCCO3)nn2)c1C` (stereo not drawn), the Percent Effect amounted to 2.24%.
As to `CN1CCCc2cc(CNC(=O)c3ccc(NC4CC4)nc3)ccc21`, the Percent Effect is -0.923%.
The same measure, in the same setting: for `Cc1ccc(CNC2CCCc3c2cnn3C)s1` (stereo not drawn) the value was 6.95%; for `Cc1nc(CN2CCN(CC(=O)Nc3c(C)cccc3C)CC2)no1`, 5.58%; for `CC(=O)N1CCC(C(=O)c2cc(C)cnc2N)CC1`, 3.15%.
Same read-out and setting: in the case of `CC(=O)N1C[C@H](NC(=O)c2cscn2)[C@@H]2OCCC[C@@H]21` it was -5.38%; in that of `NC(=O)COc1ccc(CNCc2ccc(F)cc2F)cc1`, 3.01%; in that of `CCCNC(=O)CN1CCN(Cc2csc(C(C)(C)C)n2)CC1`, -4.63%.
The same measure, in the same setting: in the case of `CCN1CC2(CCNCC2)COc2ccccc2S1(=O)=O` it was -4.91%.
Take `Cc1ccccc1CSc1nc(N)cc(N2CC[C@@H](O)C2)n1`: the Percent Effect came to 7.33%.
The same measure, in the same setting: for `O=C1CC2(CCN(CCO)CC2)CN1Cc1cc(F)cc(F)c1` the value was 4.18%; for `O=C(c1csc(-c2cccs2)n1)N1CCCC1Cn1cccn1` (stereo not drawn), -3.83%.
On the same count and under the same terms, for `CS(=O)(=O)N1CCC(Oc2ccc(C(=O)N3CCSCC3)cc2Cl)CC1` the value was 4.37%; for `CCc1nnc2n1CCN(Cc1csc(-c3cnn(C)c3)n1)C2`, -3.79%.
`CN(C)C(=O)CNC(=O)c1ccc(Cl)cc1F`: the Percent Effect was 3.99%.
As for `Fc1ccc(-c2cnc(CN3CCCC3Cn3cccn3)o2)cc1` (stereo not drawn), the Percent Effect is -4.82%.
Same read-out and setting: for `Cc1cccnc1NCCNC(=O)[C@H]1CNC[C@@H](C(=O)N2CCCC2)C1` the value was 2.38%.
Same read-out and setting: for `Cc1cnc(NC(=O)c2ccc(-n3ncc(C#N)c3N)cc2)s1` the value was -6.33%; for `NCc1cnn(-c2ccccc2C(=O)NCCCn2ccnc2)c1`, -3.16%; for `CN(Cc1cnn(C)c1)C(=O)NC1CCN(Cc2ccccn2)CC1`, -8.99%.
On to `CC(C)C(NC(=O)NCC1(CO)CC1)c1nnc2n1CCC2` (stereo not drawn), for which the Percent Effect stood at 2.54%.
As to `COc1ccccc1CN(C)c1nccc(-c2cn(C)nc2C)n1`, the Percent Effect turned out to be 4.58%.
For `COc1ccc(CNC(=O)Nc2cccnc2N2CCCC2)cc1O`, the Percent Effect was 4.81%.
For `Cn1ncc2c1CN(Cc1cccnc1)CC2COCC1CC1` (stereo not drawn), the Percent Effect turned out to be 6.55%.
The same measure, in the same setting: in the case of `COc1ccc(OC)c(CNCCc2cc(F)cc3c2OCOC3)c1` it was 4.57%; in that of `CS(=O)(=O)NCCCN1CCCC1c1ccccc1` (stereo not drawn), 1.42%.
For the compound `CN1CCOC(CNCc2cccc(OCC(F)(F)F)c2)C1` (stereo not drawn), the Percent Effect was -1.79%.
As for `Cc1cnn(CCNCc2csc(-c3cccs3)n2)c1`, the Percent Effect is -0.564%.
With `CCn1cnnc1CNC(=O)NC(C)c1cccs1` (stereo not drawn), the Percent Effect worked out at 1.5%.
Still for that read-out and setting: in the case of `CC(C)Nc1nc(N2CCOCC2)nc2c1CN(CC(=O)N(C)C)CC2` it was -0.591%; in that of `O=C(NCCCO)C1CC(=O)N(c2n[nH]c3cccc(F)c23)C1` (stereo not drawn), 1.57%.
On the same count and under the same terms, in the case of `Cn1cc(CN2C[C@@H]3COC[C@@H](C(=O)N4CCCCO4)[C@@H]3C2)cn1` it was 0.787%; in that of `O=C1CC(c2ccccc2)c2snc(C(=O)O)c2N1` (stereo not drawn), 2.95%.
As to `CCc1nc(C(=O)N2CCCC2)nn1-c1ccccc1Cl`, the Percent Effect stood at 4.95%.
Regarding `Cc1ccc(Nc2nccc(C3CN(CC(N)=O)C3)n2)nc1`, the Percent Effect was 7.12%.
The same measure, in the same setting: for `O=C(NCCCn1cccn1)N1CCCC1c1ccncc1` (stereo not drawn) the value was -6.13%; for `CCC1CN(CC(=O)Nc2sccc2C#N)CCO1` (stereo not drawn), 0.376%; for `CCc1n[nH]c(C2CN(C(=O)c3cnc[nH]3)CCO2)n1` (stereo not drawn), 0.686%.
The same measure, in the same setting: in the case of `O=C(NCC1CCCO1)c1c(-n2cnnn2)sc2c1CCC2` (stereo not drawn) it was -2.82%.

A further assay deals with T1, Arginase-2, mitochondrial (Homo sapiens) (UniProt P78540).
T1 sequence (whole entry): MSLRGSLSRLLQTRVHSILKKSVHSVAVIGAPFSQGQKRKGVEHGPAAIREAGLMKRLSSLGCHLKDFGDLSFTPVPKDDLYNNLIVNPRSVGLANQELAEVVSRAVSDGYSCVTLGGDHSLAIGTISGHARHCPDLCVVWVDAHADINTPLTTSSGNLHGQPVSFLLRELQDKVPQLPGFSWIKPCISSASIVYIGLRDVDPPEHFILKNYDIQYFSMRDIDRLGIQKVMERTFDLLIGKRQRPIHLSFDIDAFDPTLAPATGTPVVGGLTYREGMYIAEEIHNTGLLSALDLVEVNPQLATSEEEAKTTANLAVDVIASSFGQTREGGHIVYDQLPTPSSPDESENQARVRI
Nature of the assay: in vitro enzyme assay to detect the production of urea directly proportional to the activity of Arginase II. The assay is classed as functional. On the set-up: scale not given: in the data most compounds retested in dose-response had high values. The note with it: 33.3 µM.
Regarding `CCn1nc(C)c(CNC(=O)c2cn(CC3CCCO3)nn2)c1C` (stereo not drawn), the Percent Effect is 2.08%.
On the same count and under the same terms, for `CN1CCCc2cc(CNC(=O)c3ccc(NC4CC4)nc3)ccc21` the value was 2.8%; for `Cc1ccc(CNC2CCCc3c2cnn3C)s1` (stereo not drawn), 0.21%; for `Cc1nc(CN2CCN(CC(=O)Nc3c(C)cccc3C)CC2)no1`, 1.9%.
Still for that read-out and setting: for `CC(=O)N1CCC(C(=O)c2cc(C)cnc2N)CC1` the value was 3.03%; for `CC(=O)N1C[C@H](NC(=O)c2cscn2)[C@@H]2OCCC[C@@H]21`, 7.33%.
The same measure, in the same setting: in the case of `NC(=O)COc1ccc(CNCc2ccc(F)cc2F)cc1` it was 24.7%; in that of `CCCNC(=O)CN1CCN(Cc2csc(C(C)(C)C)n2)CC1`, -1.14%; in that of `CCN1CC2(CCNCC2)COc2ccccc2S1(=O)=O`, -18.1%.
As to `Cc1ccccc1CSc1nc(N)cc(N2CC[C@@H](O)C2)n1`, the Percent Effect was -3.23%.
On the same count and under the same terms, in the case of `O=C1CC2(CCN(CCO)CC2)CN1Cc1cc(F)cc(F)c1` it was 13.7%.
The same measure, in the same setting: in the case of `O=C(c1csc(-c2cccs2)n1)N1CCCC1Cn1cccn1` (stereo not drawn) it was 1.08%.
Still for that read-out and setting: in the case of `CS(=O)(=O)N1CCC(Oc2ccc(C(=O)N3CCSCC3)cc2Cl)CC1` it was -2.21%.
On to `CCc1nnc2n1CCN(Cc1csc(-c3cnn(C)c3)n1)C2`, for which the Percent Effect was -2.21%.
On the same count and under the same terms, for `CN(C)C(=O)CNC(=O)c1ccc(Cl)cc1F` the value was -65.1%; for `Fc1ccc(-c2cnc(CN3CCCC3Cn3cccn3)o2)cc1` (stereo not drawn), 7.22%.
Same read-out and setting: for `Cc1cccnc1NCCNC(=O)[C@H]1CNC[C@@H](C(=O)N2CCCC2)C1` the value was 0%; for `Cc1cnc(NC(=O)c2ccc(-n3ncc(C#N)c3N)cc2)s1`, -4.18%; for `NCc1cnn(-c2ccccc2C(=O)NCCCn2ccnc2)c1`, -1.16%.
Turning to `CN(Cc1cnn(C)c1)C(=O)NC1CCN(Cc2ccccn2)CC1`, the Percent Effect came out at 0.356%.
With `CC(C)C(NC(=O)NCC1(CO)CC1)c1nnc2n1CCC2` (stereo not drawn), the Percent Effect was 4.58%.
On the same count and under the same terms, in the case of `COc1ccccc1CN(C)c1nccc(-c2cn(C)nc2C)n1` it was 24%.
In the case of `COc1ccc(CNC(=O)Nc2cccnc2N2CCCC2)cc1O`, the Percent Effect was -7.62%.
With `Cn1ncc2c1CN(Cc1cccnc1)CC2COCC1CC1` (stereo not drawn), the Percent Effect amounted to 4.79%.
On the same count and under the same terms, in the case of `COc1ccc(OC)c(CNCCc2cc(F)cc3c2OCOC3)c1` it was -3.09%.
The same measure, in the same setting: for `CS(=O)(=O)NCCCN1CCCC1c1ccccc1` (stereo not drawn) the value was 3.04%; for `CN1CCOC(CNCc2cccc(OCC(F)(F)F)c2)C1` (stereo not drawn), 0.38%; for `Cc1cnn(CCNCc2csc(-c3cccs3)n2)c1`, -1.92%.
On the same count and under the same terms, for `CCn1cnnc1CNC(=O)NC(C)c1cccs1` (stereo not drawn) the value was -5.69%.
For the compound `CC(C)Nc1nc(N2CCOCC2)nc2c1CN(CC(=O)N(C)C)CC2`, the Percent Effect was 1.17%.
With `O=C(NCCCO)C1CC(=O)N(c2n[nH]c3cccc(F)c23)C1` (stereo not drawn), the Percent Effect was -12.2%.
Take `Cn1cc(CN2C[C@@H]3COC[C@@H](C(=O)N4CCCCO4)[C@@H]3C2)cn1`: the Percent Effect was 3.03%.
For the compound `O=C1CC(c2ccccc2)c2snc(C(=O)O)c2N1` (stereo not drawn), the Percent Effect was 20.9%.
On to `CCc1nc(C(=O)N2CCCC2)nn1-c1ccccc1Cl`, for which the Percent Effect worked out at 2.16%.
Still for that read-out and setting: in the case of `Cc1ccc(Nc2nccc(C3CN(CC(N)=O)C3)n2)nc1` it was -5.8%; in that of `O=C(NCCCn1cccn1)N1CCCC1c1ccncc1` (stereo not drawn), -1.56%; in that of `CCC1CN(CC(=O)Nc2sccc2C#N)CCO1` (stereo not drawn), 0%.
`CCc1n[nH]c(C2CN(C(=O)c3cnc[nH]3)CCO2)n1` (stereo not drawn): the Percent Effect was determined as 4.84%.
Still for that read-out and setting: in the case of `O=C(NCC1CCCO1)c1c(-n2cnnn2)sc2c1CCC2` (stereo not drawn) it was 3.55%.
